Each structure is given as a SMILES string. “And” between values parts separate entries of the source, which are not always exact repeats. Identical values can stand only once. Results filed as inconclusive are left out. More than one record can exist for a structure, and the calls need not agree. The source made the active and inactive calls. The calls were made as follows: active = hit-call score of the fitted dose curve at least 0.9, where 1 is the maximum; inconclusive = response in the unintended direction; inactive = score below 0.9.

Sequence of Bile acid receptor (Homo sapiens) (Q96RI1 whole entry, looked up, the tested form may be a part): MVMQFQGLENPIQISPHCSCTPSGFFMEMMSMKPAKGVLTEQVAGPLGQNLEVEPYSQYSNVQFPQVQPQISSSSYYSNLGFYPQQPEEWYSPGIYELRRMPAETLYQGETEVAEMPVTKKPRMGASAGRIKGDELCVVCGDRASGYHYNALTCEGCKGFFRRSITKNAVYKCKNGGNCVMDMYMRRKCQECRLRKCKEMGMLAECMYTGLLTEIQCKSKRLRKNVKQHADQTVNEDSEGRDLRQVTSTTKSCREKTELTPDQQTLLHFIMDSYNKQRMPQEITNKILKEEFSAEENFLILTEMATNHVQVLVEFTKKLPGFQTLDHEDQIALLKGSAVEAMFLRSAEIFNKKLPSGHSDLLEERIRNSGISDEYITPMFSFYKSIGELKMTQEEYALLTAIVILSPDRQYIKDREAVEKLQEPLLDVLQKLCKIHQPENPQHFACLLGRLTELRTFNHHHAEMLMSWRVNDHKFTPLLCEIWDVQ

The test has as its target Bile acid receptor (Homo sapiens) (UniProt Q96RI1). The experiment in a line: ATG_FXR_TRANS: Attagene TRANS-FACTORIAL HepG2 Assay for Farnesoid X Receptor (FXR) (AID 2282979).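 Also: hits raise reporter mRNA above DMSO so AC50 marks FXR activation.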 The settings on record: HepG2 Attagene TRANS FXR-GAL4 reporter transcription. Here is the method: ATG_TRANS is a cell-based, multiplexed-readout assay that uses HepG2, a human liver cell line, with measurements taken at 24 hours after chemical dosing in a 24-well plate.ATG_FXR_TRANS is one of 30 assay component(s) measured or calculated from the ATG_TRANS assay. It is designed to make measurements of mRNA induction, a form of inducible reporter, as detected with fluorescence intensity signals by Reverse transcription polymerase chain reaction (RT-PCR) and Capillary electrophoresis technology.Data from the assay component ATG_FXR_TRANS was analyzed into 1 assay endpoint. This assay endpoint, ATG_FXR_TRANS, was analyzed in the positive analysis fitting direction relative to DMSO as the negative control and baseline of activity. Using a type of inducible reporter, measures of mRNA for gain-of-signal activity can be used to understand the reporter gene at the transcription factor-level as they relate to the gene NR1H4. Furthermore, this assay endpoint can be referred to as a primary readout, because this assay has produced multiple assay endpoints where this one serves a reporter gene function. To generalize the intended target to other relatable targets, this assay endpoint is annotated to the nuclear receptor intended target family, where the subfamily is non-steroidal.
Human liver HepG2 cells are transiently transfected with multiple reporter transcription units (MRTUs) in 6-well plates using FuGene 6 reagent (Roche; 3 ml FuGene/1 mg DNA). The MRTU constructs are regulated by a cis-regulating element (promoter). […] A major difference between the CIS and TRANS system is that in CIS activities of endogenous TFs are measured, whereas the TRANS assay evaluates changes in activities of exogenous, chimeric NR-Gal4 proteins. […] At the end of 24 hour incubation, total RNA was isolated using TriZol reagent (Invitrogen). The isolated RNA is then reverse-transcribed using oligo(dT) primer and Mo-MLV reverse transcriptase (Invitrogen) with DNAse I (Ambion) treatment for 30 min. The one-tenth of the produced cDNA was amplified by PCR using Taq DNA polymerase (Invitrogen) and two reporter sequence-specific primers. The PCR products were fluorescently labeled by primer extension with 6-arboxyfluorescein (6-FAM) 5'-labeled reporter sequence-specific primer (2 min at 95 C, 20 s at 68 C and 10 min at 72 C) and these products were digested with 5U of HpaI (New England Biolabs) for 2h at 37 C. The fragments were purified using Qiaquick PCR columns (Qiagen), analyzed on an ABI 3130xL genetic analyzer (Applied Biosystems) with peak positions identified by using a set of X-rhodamine (ROX)-labeled MapMarker1000 molecular weight standards (BioVentures). The raw capillary electrophoresis data was processed using Attagraph software (Attagene).
One may read the AC50 as the concentration at which the activity in the assay is half-maximal. With `Oc1cc(Cl)ccc1Oc1ccc(Cl)cc1Cl`, the call was inactive; the AC50 was 11.1 µM (active) and 17.1 µM (active).
`CCOc1nc(NC)nc(NC(=O)NS(=O)(=O)c2ccccc2C(=O)OC)n1`: the compound was classed as inactive.
Consider `ClC1C(Cl)C(Cl)C(Cl)C(Cl)C1Cl` (stereo not drawn), for which the AC50 is 139 µM (active) and the compound was classed as inactive.
With `CCc1ccc(C(=O)NN(C(=O)c2cc(C)cc(C)c2)C(C)(C)C)cc1`, the compound was classed as inactive.
Same read-out and setting: in the case of `CCC(C)(NC(=O)c1cc(Cl)c(C)c(Cl)c1)C(=O)CCl` (stereo not drawn) it was “inactive”; in that of `CCS(=O)(=O)c1cccnc1S(=O)(=O)NC(=O)Nc1nc(OC)cc(OC)n1`, “inactive”.
Still for that read-out and setting: under `N#Cc1c(Cl)c(Cl)c(Cl)c(C#N)c1Cl` stands “inactive”.
Same read-out and setting: under `COc1nn(CSP(=S)(OC)OC)c(=O)s1` stands “inactive”.
`O=[N+]([O-])/N=C1\NCCN1Cc1ccc(Cl)nc1`: the outcome was inactive.
Regarding `COc1cc(OC)nc(NC(=O)NS(=O)(=O)c2cc(NC=O)ccc2C(=O)N(C)C)n1`, the call was inactive.
Still for that read-out and setting: in the case of `CCCN(CCOc1c(Cl)cc(Cl)cc1Cl)C(=O)n1ccnc1` it was “inactive”; in that of `CCN(CC)C(=O)SCc1ccc(Cl)cc1`, “inactive”.
Still for that read-out and setting: in the case of `CNC(=O)Oc1cccc(N=CN(C)C)c1` it was “inactive”.
On the same count and under the same terms, under `COC(=O)c1ccccc1CS(=O)(=O)NC(=O)Nc1nc(OC)cc(OC)n1` stands “inactive”.
For `CNC(=O)/C=C(\C)OP(=O)(OC)OC`, the outcome was inactive.
`O=C(Nc1ccccc1)Nc1cnns1`: the compound was classed as inactive.

The values above are taken from PubChem BioAssay (EPA / NIEHS).
